Results on 7 molecules are retold here after PubChem BioAssay (NCI).

Among the test systems are NCI-H23 lung; NCI-H226 lung; NCI-H322M lung; HOP-62 NSCLC; NCI-H460 lung; HOP-92 NSCLC; NCI-H522 lung; A549/ATCC NSCLC; 786-0 renal; COLO 205 colon; DU-145 prostate; K-562 leukemia; MALME-3M melanoma; MDA-MB-231 breast; RXF 393 renal; SF-268 CNS; SF-295 CNS; SF-539 CNS; UACC-257 melanoma; M14 melanoma.
Assay in all cases: NCI-60 one-dose screen, 48 h (100 = growth as untreated, 0 = no growth, -100 = all killed)
Conditions in all cases: 10 µM unless noted

Compounds without any hit were thinned out: in the full panel of roughly 83,000, 20% have a hit.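 Cell lines were cultured in 96-well plates, exposed to a single compound concentration, and assessed for percent growth 48 hours later.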 Unmarked numbers belong to inactive results. The source made the active and inactive calls. How the source made its calls: active means growth percent below 10; inactive means the rest.

With `Cc1c2cc[nH]c(=O)c2c(C)c2c1[nH]c1ccc(OC(=O)c3ccccc3)cc12`, the growth in the assay with NCI-H23 lung is 24.4%; with NCI-H226 lung, 38.5%; with NCI-H322M lung, 40.8%; in the assay on HOP-62 NSCLC, 18.7%; in the assay with NCI-H460 lung, 1.23% (active); in the assay on HOP-92 NSCLC, 40.9%. Further, the growth was 26.9% in the assay with NCI-H522 lung; 6.49% (active) in the assay on A549/ATCC NSCLC; 44.9% in the assay with 786-0 renal; 30.4% in the assay with COLO 205 colon; 34% with DU-145 prostate; 36.2% with K-562 leukemia. Besides, the growth is 20% in the assay on MALME-3M melanoma; 34% in the assay with MDA-MB-231 breast; 37.4% with RXF 393 renal; 40% in the assay on SF-268 CNS; 31.6% in the assay with SF-295 CNS; 17.1% in the assay with SF-539 CNS. The growth with UACC-257 melanoma was 11.2%; in the assay on M14 melanoma it was 33.7%.

Consider `CN1CCN(C(=O)c2cc(-c3ccc4ncnc(N5CCc6cc(F)c(Cl)cc65)c4c3)cnc2N)CC1`, for which the growth was 8.25% (active) in the assay on NCI-H23 lung; 14.5% with NCI-H226 lung; -8.41% (active) in the assay on NCI-H322M lung; 12% in the assay on HOP-62 NSCLC; 8.83% (active) with NCI-H460 lung; -27.2% (active) in the assay on HOP-92 NSCLC. Further, the growth in the assay on NCI-H522 lung is 2.49% (active); in the assay with A549/ATCC NSCLC, 3.84% (active); in the assay with 786-0 renal, 2.28% (active); in the assay on COLO 205 colon, 3.92% (active); in the assay with DU-145 prostate it was 8.87% (active); with K-562 leukemia, 11.1%. Also, the growth is -38.6% (active) in the assay on MALME-3M melanoma; 10.5% in the assay with MDA-MB-231 breast; -48.9% (active) with RXF 393 renal; 0.525% (active) in the assay on SF-268 CNS; 0.0297% (active) with SF-295 CNS; -24.3% (active) with SF-539 CNS. In addition, the results for the growth with UACC-257 melanoma and in the assay on M14 melanoma were 6% (active) and 1.59% (active), respectively.

As for `CCCCCCCCCCCCCCCCCCOc1ccccc1CC(=O)NCC[N+]1(C)CCOCC1`, the growth in the assay with NCI-H23 lung is 67.8%; with NCI-H226 lung, 69.2%; in the assay with NCI-H322M lung it was 65.2%; in the assay with HOP-62 NSCLC it was 53%; in the assay on NCI-H460 lung, 45.7%; with HOP-92 NSCLC, -2.9% (active). For the same molecule, the growth in the assay with NCI-H522 lung is 30.8%; in the assay with A549/ATCC NSCLC, 55.6%; in the assay with 786-0 renal, 2.4% (active); with COLO 205 colon, 37.6%; in the assay on DU-145 prostate, 65.5%; with K-562 leukemia, 15.7%. The growth in the assay on MALME-3M melanoma was 58.9%; in the assay on MDA-MB-231 breast, 54.1%; in the assay on RXF 393 renal it was -39.4% (active); in the assay with SF-268 CNS, 41.5%; with SF-295 CNS, 62.8%; with SF-539 CNS, 54.5%. The growth in the assay with UACC-257 melanoma was 99.4%; with M14 melanoma it was 69.6%.

`COc1ccc(Nc2ncccc2NC(=O)c2cn(Cc3cccc(Oc4ccccc4)c3)nn2)cc1OC`: the growth with NCI-H23 lung was 76%; with NCI-H226 lung, 92.4%; in the assay on NCI-H322M lung, 83.7%; in the assay on HOP-62 NSCLC it was 88%; in the assay on NCI-H460 lung it was 97.4%; in the assay on HOP-92 NSCLC, 81.6%. Also, the growth in the assay with NCI-H522 lung was 77.1%; with A549/ATCC NSCLC, 86.7%; in the assay on 786-0 renal, 90.5%; with COLO 205 colon it was 81.4%; in the assay on DU-145 prostate it was 84%; in the assay on K-562 leukemia it was 28.7%. The growth in the assay with MALME-3M melanoma was 87.4%; in the assay with MDA-MB-231 breast, 67.9%; with RXF 393 renal, 86.3%; with SF-268 CNS, 61.7%; in the assay with SF-295 CNS it was 84.2%; with SF-539 CNS it was 95%. In addition, the values for the growth in the assay with UACC-257 melanoma and with M14 melanoma were 92.4% and 72.5%, respectively.

As to `CCOC(=O)c1c2c(n3c1NCC3)-c1ccccc1C2=O`, the growth is 99% with NCI-H23 lung; 99.6% with NCI-H226 lung; 105% in the assay with NCI-H322M lung; 102% with HOP-62 NSCLC; 107% with NCI-H460 lung; 84% with HOP-92 NSCLC. The growth in the assay on NCI-H522 lung was 36.2%; in the assay with A549/ATCC NSCLC, 101%; with 786-0 renal, 94.3%; in the assay with COLO 205 colon it was 110%; in the assay with DU-145 prostate, 100%; with K-562 leukemia, 87.3%. Moreover, the growth in the assay on MALME-3M melanoma was 89.9%; with MDA-MB-231 breast it was 107%; with RXF 393 renal, 102%; in the assay on SF-268 CNS it was 99.6%; with SF-295 CNS it was 96%; in the assay with SF-539 CNS, 93.7%. Further, the growth in the assay with UACC-257 melanoma was 95.7%; with M14 melanoma, 104%.

Turning to `COc1ccc2nc3ccccc3c(NCc3ccc(F)cc3)c2c1`, the growth in the assay with NCI-H23 lung was 14%; in the assay on NCI-H226 lung, 30%; with NCI-H322M lung it was 22.6%; in the assay with HOP-62 NSCLC it was 28.2%; in the assay on NCI-H460 lung, 5.47% (active); with HOP-92 NSCLC it was -11.3% (active). Besides, the growth in the assay on NCI-H522 lung is 18.2%; in the assay with A549/ATCC NSCLC, 19.7%; with 786-0 renal, 6.83% (active); in the assay on COLO 205 colon it was -54.4% (active); with DU-145 prostate, 16.5%; in the assay on K-562 leukemia it was 1.95% (active). Moreover, the growth is -5.2% (active) in the assay with MALME-3M melanoma; 16.7% in the assay on MDA-MB-231 breast; -18.9% (active) in the assay on RXF 393 renal; 34.6% in the assay on SF-268 CNS; 14.4% in the assay with SF-295 CNS; 3.85% (active) with SF-539 CNS. Further, the growth in the assay with UACC-257 melanoma was -11.1% (active); in the assay with M14 melanoma it was 15.3%.

Consider `N#C/C(=C\c1ccc(Cl)cc1Cl)C(=O)Nc1ncc(Cc2ccc(Cl)c(Cl)c2)s1`, for which the growth in the assay on NCI-H23 lung was 91.8%; in the assay with NCI-H226 lung it was 93.4%; in the assay on NCI-H322M lung, 76.4%; with HOP-62 NSCLC, 82.9%; with NCI-H460 lung, 101%; with HOP-92 NSCLC, 70.7%. In addition, the growth in the assay with NCI-H522 lung is 79.1%; with A549/ATCC NSCLC it was 89.3%; in the assay with 786-0 renal, 93.2%; in the assay on COLO 205 colon, 112%; in the assay with DU-145 prostate, 99.3%; in the assay with K-562 leukemia, 25.5%. Also, the growth with MALME-3M melanoma was 93%; with MDA-MB-231 breast, 97.1%; with RXF 393 renal it was 113%; in the assay with SF-268 CNS, 84%; in the assay with SF-295 CNS it was 89.9%; in the assay with SF-539 CNS it was 85.6%. The figures for the growth in the assay with UACC-257 melanoma and in the assay with M14 melanoma were 93.2% and 53.8%, respectively.
